Source: PubChem
Shown are actives, neighbours in structure and some others; about 2.6% of the full set was active somewhere.
SKOV3 invasion – Primary qHTS assay for Inhibitors of ovarian cancer metastasis using an organotypic tumor microenvironment (TME) model; SKOV3ip1-GFP adhesion/invasion on 3D omental model, fluorescence; 46,000 compounds, 0.1% hits; AID 1963576, 2024; Potency, µM (highest dose often 45.8 µM), without a hit: at the top dose activity change, negative = inhibition, actives largely listed as inhibitors;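 also: potency is read from the fitted curve at half-maximal effect; plate controls were DMSO wells for no effect and tomatine positive control wells for full effect; nearly all actives have a fitted effect of over 65% in size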
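Primary human omental fibroblast/mesothelial 3D culture pre-formed 48 h. SKOV3ip1-GFP cells added with compounds (0.36-46 umol/L), incubated 2 h RT/16 h 37 C, fixed; GFP cells quantified at 488/509 nm.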
S16 F2sN tox – Cell viability qHTS assay in S16 Pmp22-F2sN cells; Potency, µM (doses to about 57.5 µM), without a hit: at the highest dose activity change, negative = cytotoxicity, actives largely listed as cytotoxic; S16 Pmp22-F2sN Schwann cells viability, CellTiter-Glo, 24 h; 43,000 compounds, 0.48% hits; also: potency is read from the fitted curve at half-maximal effect; % is scaled to controls: 0 for no effect and ±100 for the full control effect; nearly all actives have a fitted effect of over 65% in size
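Viability was measured by CellTiter-Glo luminescence (15 min, room temperature). This followed 24 h at 37 °C of compound exposure (23 nL pin transfer) in S16 Pmp22-F2sN Schwann cells, 500-1,000 per well.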
PMP22 txn prim – Cell-based coincidence reporter assay to measure PMP22 gene transcription in S16 Pmp22-F2sN cells - Primary screen | S16 Pmp22-F2sN Schwann cells (luciferase reporters placed in the Pmp22 gene), FLuc/NLuc coincidence luminescence, 24 h | Potency, µM (titrated, usually from 57.5 µM), inactives show at the highest dose activity change, negative = inhibition, hits mostly inhibitors | 43,000 compounds, 2% hits | AID 1508649, 2021; active = clear falling dose curves in both reporters; inconclusive = both reporters move, but less clearly or upward; inactive = either reporter flat; the % is the NLuc reporter signal; also: potency is read from the fitted curve at half-maximal effect; % is scaled to controls: 0 for no effect and ±100 for the full control effect
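Luminescent read-out of sequential FLuc and NLuc signals from a reporter embedded in the Pmp22 3' UTR of S16 Schwann cells, taken after 24 h compound exposure at 37C; compounds reducing both signals score as inhibitors of expression.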
pS6 MEF inh – Acumen qHTS Assay for Inhibitors of the mTORC1 Signaling Pathway in MEF (Tsc2-/-, p53-/-) Cells: Sytravon; AID 493208, 2011; Potency, µM (series often up to 38.3 µM), for inactives: top-dose activity change, negative = inhibition, actives largely listed as inhibitors; Tsc2-/- p53-/- MEF, phospho-rpS6 immunofluorescence/PI, 24 h; 44,000 compounds, 0.78% hits;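 also: potency is read from the fitted curve at half-maximal effect; plate controls were DMSO for no effect and rapamycin for full effect; nearly all actives have a fitted effect of over 50% in size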
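Compounds act on Tsc2-/-, p53-/- fibroblasts carrying an empty vector for 24 h before fixation and dual staining for phospho-S6 and DNA (propidium iodide). Values are percentages of cells above a rapamycin-defined pS6/PI threshold.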
NLuc sat counter – Biochemical NLuc saturation counterscreen for small molecule modulators of PMP22 gene expression - Nano-Glo assay; 690 compounds, 4% hits; Secreted NLuc enzyme (filtered S16 cell medium), Nano-Glo luminescence; AID 1508638, 2021; shares compounds with PMP22 txn prim; Potency, µM (titrated, usually from 57.5 µM), inactives show top-dose activity change, negative = inhibition, actives largely listed as inhibitors; also: potency is read from the fitted curve at half-maximal effect; % is scaled to controls: 0 for no effect and ±100 for the full control effect
NLuc Km counter – Biochemical coelenterazine-based NLuc counterscreen for small molecule modulators of PMP22 gene expression - Km assay; shares compounds with PMP22 txn prim; secreted NLuc enzyme, coelenterazine luminescence, Km conditions; Potency, µM (series often up to 57.5 µM), without a hit: at the highest dose activity change, negative = inhibition, usual class: inhibitors; 690 compounds, 5% hits; AID 1508639, 2021; also: potency is read from the fitted curve at half-maximal effect; % is scaled to controls: 0 for no effect and ±100 for the full control effect
FLuc counter – Biochemical FLuc counterscreen for small molecule modulators of PMP22 gene expression; 690 tested, under 10 active; Potency, µM (doses to about 57.5 µM), for inactives: at the highest dose activity, negative = inhibition, most hits filed as inhibitors; purified P. pyralis FLuc, luminescence, 10 min; AID 1508640, 2021; shares compounds with PMP22 txn prim; also: % of control where 0% means no effect
Target sequence (P08659 whole entry, looked up): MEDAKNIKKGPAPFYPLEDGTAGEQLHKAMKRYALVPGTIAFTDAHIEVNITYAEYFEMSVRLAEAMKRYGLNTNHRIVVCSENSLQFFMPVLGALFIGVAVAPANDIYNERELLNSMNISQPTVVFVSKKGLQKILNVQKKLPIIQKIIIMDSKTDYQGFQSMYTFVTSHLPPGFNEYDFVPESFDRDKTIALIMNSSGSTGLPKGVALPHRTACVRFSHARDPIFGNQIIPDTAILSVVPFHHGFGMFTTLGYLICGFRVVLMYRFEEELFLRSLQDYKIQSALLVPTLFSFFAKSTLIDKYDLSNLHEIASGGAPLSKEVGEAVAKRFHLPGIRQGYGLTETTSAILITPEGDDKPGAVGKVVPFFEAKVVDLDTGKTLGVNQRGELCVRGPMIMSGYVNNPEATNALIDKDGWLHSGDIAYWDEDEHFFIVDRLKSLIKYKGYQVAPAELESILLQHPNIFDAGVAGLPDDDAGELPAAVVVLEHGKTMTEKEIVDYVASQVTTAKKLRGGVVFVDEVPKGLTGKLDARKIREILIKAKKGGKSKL
S16 F2sN tox cnf – Cell viability qHTS assay in S16 Pmp22-F2sN cells - Confirmatory screen; shares compounds with PMP22 txn prim; S16 Schwann cells viability, CellTiter-Glo ATP luminescence, 24 h; Potency, µM (titrated, usually from 57.5 µM), for inactives: at the highest dose activity change, negative = viability loss, usual class: cytotoxic; 690 compounds, 7% hits; AID 1508641, 2021; also: potency is read from the fitted curve at half-maximal effect; % is scaled to controls: 0 for no effect and ±100 for the full control effect
PMP22 txn conf – Cell-based coincidence reporter assay to measure PMP22 gene transcription in S16 Pmp22-F2sN cells - Confirmatory screen | shares compounds with PMP22 txn prim | S16 Schwann cells Pmp22-F2sN, dual luciferase, 24 h | AID 1508646, 2021 | Potency, µM (top dose mostly 57.5 µM), for the others: at the top dose activity change, negative = inhibition, hits mostly inhibitors | 690 compounds, 22% hits; active = clear falling dose curves in both reporters; inconclusive = both reporters move, but less clearly or upward; inactive = either reporter flat; the % is the FLuc reporter signal; also: potency is read from the fitted curve at half-maximal effect
PMP22 HiBiT cnf – Cell-based HiBiT reporter assay to measure PMP22 protein expression in S16 Pmp22-HiBiT cells - Confirmatory screen. Potency, µM (series often up to 27.9 µM), for the others: at the top dose activity change, negative = inhibition, hits mostly inhibitors. shares compounds with PMP22 txn prim. 95 tested, under 10 active. S16 Schwann cells Pmp22-HiBiT, luminescence, 48 h. AID 1508647, 2021
Target sequence (P25094 whole entry, looked up): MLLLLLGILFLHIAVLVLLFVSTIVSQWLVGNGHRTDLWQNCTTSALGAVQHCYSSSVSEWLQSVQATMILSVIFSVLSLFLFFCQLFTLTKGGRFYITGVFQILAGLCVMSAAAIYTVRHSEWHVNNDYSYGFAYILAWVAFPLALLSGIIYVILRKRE
* hit, by the source's call; i = inactive; ? = inconclusive; · = no result shown. Unless noted, calls follow the shape of the dose curve; as a rule, active = well fitted curve in the direction sought with a large enough effect; inconclusive = small, poorly fitted or top-dose-only effect, or another doubt; inactive = no such curve, though single readings can be large; an effect the other way counts as inactive or inconclusive.

SMILES	SKOV3 invasion	S16 F2sN tox	PMP22 txn prim	pS6 MEF inh	NLuc sat counter	NLuc Km counter	FLuc counter	S16 F2sN tox cnf	PMP22 txn conf	others
COc1ccc(NS(=O)(=O)c2ccc3[nH]c4c(c3c2)CCCC4)cc1OC	2.6%	-10.2%	14.1µM*	-17.1%	-6.1%	?	2.2%	?	?
COc1cccc2c1C(=O)c1c(O)c3c(c(O)c1C2=O)C[C@@](O)(C(=O)CO)C[C@H]3O[C@H]1C[C@H](N)[C@H](O)[C@H](C)O1	5.1%	·	·	·	·	·	·	·	·
CCCN1CCN(CCCNC(=O)Cn2c(-c3cccs3)cc3cc(Cl)ccc32)CC1	?	?	10.6µM*	-0.3%	0.7%	-2.7%	1.8%	?	?
COc1cc(OC)c(OC)cc1CN1CCc2nc(N3CCN(c4ccccc4F)CC3)ncc2C1	-1.3%	-10.3%	?	0.0%	-9.1%	3.0%	-1.6%	-1.1%	?
Cc1cc(C=c2sc3nc4ccccc4n3c2=O)c(C)n1-c1ccccc1	-26.9%	·	·	·	·	·	·	·	·
COc1ccc(NC(=O)CCNS(=O)(=O)c2ccc3c(c2)CCN3C(=O)C2CC2)cc1Cl	-25.4%	-24.8%	14.1µM*	-23.6%	?	?	-4.9%	-6.6%	-38.4%
COc1ccccc1Nc1nn2c(=O)c3ccc(C(=O)NCCC4=CCCCC4)cc3nc2s1	12.8%	?	2.99µM*	?	?	?	?	6.85µM*	5.77µM*
CC1=Nc2cc(C(=O)NC(C)C)ccc2Sc2ccc(C)cc21	i	-19.3%	?	?	·	·	·	·	·
Clc1cccc(-c2noc3ncnc(NC4CCCCC4)c23)c1	-0.8%	-18.7%	?	-13.3%	-12.5%	2.0%	-11.0%	-16.4%	8.16µM*	PMP22 HiBiT cnf=-6.3%
O=C(CCn1cnnn1)Nc1cc(C(F)(F)F)cc(C(F)(F)F)c1	i	-4.7%	3.95µM*	-5.0%	-10.0%	2.7%	-10.4%	0.6%	?
CCc1ccc(CNC(=O)c2cc(-c3ccc(Br)s3)nc3ccccc23)cc1	-8.5%	-0.4%	-34.7%	-8.6%	·	·	·	·	·
Clc1ccc(-c2noc3ncnc(NC4CCCCC4)c23)cc1	i	-0.5%	?	-0.2%	-8.3%	-1.1%	-3.5%	-9.7%	?
CC1(COc2ccc3c(c2)ncn3-c2ccc3cccc(N4CCC(N)CC4)c3n2)COC1	-3.6%	·	·	·	·	·	·	·	·
Cc1c(CCOc2ccc(C(=O)O)cc2)c2cc(Cl)ccc2n1C(c1ccccc1)c1ccccc1	-5.3%	·	·	·	·	·	·	·	·
Cc1ccc(CSc2nc3ccc(NC(=O)COc4ccccc4)cc3s2)cc1	-5.6%	6.7%	15µM*	0.7%	1.4%	2.0%	5.9%	-16.3%	-24.8%
Cc1oc(-c2ccc(Cl)cc2)nc1CN1CCCC(C(=O)NCCc2ccccc2)C1 (stereo not drawn)	2.2%	-13.0%	18.9µM*	3.7%	-9.6%	-15.4%	-19.9%	?	-29.3%
CN(C)c1ccc(Nc2ncnc3sc4c(c23)CCCC4)cc1	13.1%	-14.9%	?	0.0%	·	·	·	·	·
CCOc1ccccc1C(=O)Nc1c(C(=O)Nc2ccc(F)cc2)oc2ccccc12	-9.9%	19.7%	4.07µM*	-16.9%	?	-7.2%	-6.6%	-3.4%	5.59µM*
CC1=Nc2cc(C(=O)NC3CCCC3)ccc2Sc2ccc(C)cc21	9.4%	1.9%	7.81µM*	?	-10.4%	3.9%	-7.3%	14.9%	?
COc1cc(F)c(F)c(Nc2ccc(I)cc2F)c1NS(=O)(=O)C1(C[C@H](O)CO)CC1	-7.2%	·	·	·	·	·	·	·	·
CCOc1ccc(NC(=O)c2oc3ccccc3c2NC(=O)c2c(F)cccc2F)cc1	i	-3.0%	-6.1%	-23.3%	·	·	·	·	·
CN(C)CC(C)(C)CNc1nn2c(-c3ccccc3)nnc2cc1C1CCC1	-16.1%	·	·	·	·	·	·	·	·
Cc1ccc(CSc2nnc(-n3c(=O)c(C#N)cc4c(=O)n5cccc(C)c5nc43)s2)cc1	-7.8%	3.2%	?	-2.9%	·	·	·	·	·
O=C(NCCSc1c[nH]c2ccccc12)c1ccc(Cl)cc1	10.3%	-27.1%	-3.1%	-2.5%	·	·	·	·	·
Cc1cccc(CCNc2ncnc3onc(-c4ccc(Cl)cc4)c23)c1	i	-18.8%	18.9µM*	1.4%	-0.5%	-1.3%	-5.6%	?	?
Cc1ccc(NS(=O)(=O)c2ccc3[nH]c4c(c3c2)CCCCCC4)cc1C	-25.8%	-9.5%	?	-14.5%	·	·	·	·	·
CCCc1oc2ccc(NS(=O)(=O)c3ccc(OC)cc3)cc2c1C(=O)OCC	-26.9%	8.0%	13.4µM*	4.14µM*	-14.1%	?	-0.6%	3.7%	-51.8%
CCN1CCN(CCCNC(=O)Cn2c(-c3cccs3)cc3ccccc32)CC1	-4.0%	?	?	-9.6%	·	·	·	·	·
